Screening data as filed in PubChem BioAssay.
Sfp PPTase inh – Sfp phosphopantetheinyl transferase inhibition | Q9F4F7 | Biochemical Sfp PPTase activity, qHTS | Potency, µM, for inactives: largest response in the series, negative = inhibition, actives largely listed as inhibitors | hit rate 3.5% among 310,000;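 note: the enzyme is Sfp with the accession as filed and its product quenches rhodamine fluorescence; 0% = enzyme reaction without inhibitor and -100% = no enzyme wells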
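With Hepes-Na pH 7.6 buffer containing 10 mM MgCl2, Sfp (15 nM) modified BHQ-2-YbbR (12.5 uM) using rhodamine-CoA (5 uM). Two reads 30 minutes apart at 525/598 nm yielded each well's rate.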
G9a inh – inhibitors of human histone lysine methyltransferase G9a; G9a H3K9 monomethylation, AlphaScreen, 2 h; Potency, µM (titrated, usually from 102 µM), for inactives: at the top dose activity, negative = inhibition, actives largely listed as inhibitors; hit rate 8.8% among 350,000; Q96KQ7; AID 504332; note: % is set by controls: 0 for no effect and ±100 for the full control effect; nearly all actives have a fitted effect of over 75% in size
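AlphaScreen detection with an anti-monomethyl H3K9 antibody quantified product after a 2 h room-temperature reaction containing 500 nM biotinylated H3K9 peptide, 20 µM SAM and 20 nM enzyme, which had been preincubated 15 min with compound.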
JMJD2A Tudor – inhibitors of human JMJD2A Tudor domain; O75164; AlphaScreen JMJD2A-Tudor / H3K4me3 peptide binding; Potency, µM (series often up to 114 µM), for the others: at the highest dose activity change, negative = inhibition, hits mostly inhibitors; hit rate 4.4% among 390,000; AID 504339; note: % is set by controls: 0 for no effect and ±100 for the full control effect; nearly all actives have a fitted effect of over 50% in size
Target sequence (O75164 whole entry, looked up, the tested form may be a part): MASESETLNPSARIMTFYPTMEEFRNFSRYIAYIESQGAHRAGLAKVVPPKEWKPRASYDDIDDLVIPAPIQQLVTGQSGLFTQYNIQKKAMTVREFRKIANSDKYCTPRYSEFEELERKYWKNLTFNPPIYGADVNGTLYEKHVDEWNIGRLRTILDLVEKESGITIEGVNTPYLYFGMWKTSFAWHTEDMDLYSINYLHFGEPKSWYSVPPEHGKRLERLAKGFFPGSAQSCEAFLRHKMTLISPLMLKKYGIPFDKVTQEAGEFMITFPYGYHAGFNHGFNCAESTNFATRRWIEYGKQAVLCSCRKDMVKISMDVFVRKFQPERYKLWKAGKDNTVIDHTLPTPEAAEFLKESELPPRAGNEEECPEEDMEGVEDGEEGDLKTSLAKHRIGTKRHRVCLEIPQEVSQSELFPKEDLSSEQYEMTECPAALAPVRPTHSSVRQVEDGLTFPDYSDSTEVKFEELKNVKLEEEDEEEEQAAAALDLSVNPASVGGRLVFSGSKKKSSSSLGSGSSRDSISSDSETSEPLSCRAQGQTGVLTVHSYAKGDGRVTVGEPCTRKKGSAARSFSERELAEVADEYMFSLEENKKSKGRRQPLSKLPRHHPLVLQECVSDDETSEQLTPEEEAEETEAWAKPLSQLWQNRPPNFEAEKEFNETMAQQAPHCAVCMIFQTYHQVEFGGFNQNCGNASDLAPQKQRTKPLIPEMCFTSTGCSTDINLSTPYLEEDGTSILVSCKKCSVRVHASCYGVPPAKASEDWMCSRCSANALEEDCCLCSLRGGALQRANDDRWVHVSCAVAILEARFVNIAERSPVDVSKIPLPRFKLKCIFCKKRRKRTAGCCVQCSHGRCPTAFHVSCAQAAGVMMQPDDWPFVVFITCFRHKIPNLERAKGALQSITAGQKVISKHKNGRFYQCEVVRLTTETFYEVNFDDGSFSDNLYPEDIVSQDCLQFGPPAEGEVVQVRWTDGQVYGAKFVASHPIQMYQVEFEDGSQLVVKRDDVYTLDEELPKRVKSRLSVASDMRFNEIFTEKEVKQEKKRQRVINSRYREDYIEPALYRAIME
HP1b binding inh – HP1-beta chromodomain-methylated histone interaction inhibition. P83916. AlphaScreen HP1-beta / biotin-H3K9me3 peptide binding. Potency, µM (doses to about 114 µM), for the others: at the highest dose activity change, negative = inhibition, actives largely listed as inhibitors. hit rate 0.56% among 390,000; note: nearly all actives have a fitted effect of over 70% in size
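Compound inhibition of the preformed complex between 50 nM HP1-beta and 50 nM biotinylated H3K9me3 peptide was read by AlphaScreen. Buffer was PBS pH 7.4 with 0.01% Tween-20. Incubations ran 30 min at room temperature, with 10 ug/mL donor/acceptor beads.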
BAZ2B block – inhibitors of human BAZ2B bromodomain; AlphaScreen BAZ2B-H3K14Ac peptide displacement; hit rate 4.4% among 360,000; Q9UIF8; Potency, µM (series often up to 114 µM), without a hit: at the top dose activity change, negative = inhibition, hits mostly inhibitors; AID 504333; note: % is set by controls: 0 for no effect and ±100 for the full control effect; nearly all actives have a fitted effect of over 60% in size
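Protein-peptide AlphaScreen: BAZ2B 50 nM, b-H3K14Ac 50 nM, 1x PBS pH 7.4 + 0.01% Tween-20. Preincubation 30 min RT; cpd 30 min RT (top 110 uM); beads 20 min RT, light-protected.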
L3MBTL1 block – inhibitors of human L3MBTL1; Q9Y468; AlphaScreen L3MBTL1–H3K9me1 peptide binding; Potency, µM (top dose mostly 57.1 µM), inactives show at the highest dose activity, negative = inhibition, hits mostly inhibitors; hit rate 0.66% among 230,000; note: % is set by controls: 0 for no effect and ±100 for the full control effect; nearly all actives have a fitted effect of over 60% in size
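L3MBTL1 50 nM + b-AHA-H3(1-15)K9me1 75 nM, 30 min RT; compound added, 30 min RT; streptavidin donor/Ni-chelate acceptor beads 10 ug/mL each final, 30 min RT dark; AlphaScreen read.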
* marks the source's active call; other numbers are inactive results; [ ] = dose if it differs, or a comment. In the library only some 12% were active in any assay of this set; here they are far more common. Calls come from the whole dose curve; as a rule, active = well fitted curve in the direction sought with a large enough effect; inconclusive = small, poorly fitted or top-dose-only effect, or another doubt; inactive = no such curve, though single readings can be large; an effect the other way counts as inactive or inconclusive. Potency is the fitted concentration of half-maximal effect.

Results for CCO/C(C)=C1\C(=O)N(CC)c2ccccc21 ?
Sfp PPTase inh: 4%; G9a inh: 50µM*; JMJD2A Tudor: -10%; HP1b binding inh: 18%; BAZ2B block: -4%; L3MBTL1 block: -8%

How did CCN(CC)CCNc1nc(-c2ccco2)c2c(c1C#N)CC(C)(C)OC2 do in these assays?
Sfp PPTase inh: 5%; G9a inh: 6%; JMJD2A Tudor: -10%; HP1b binding inh: 24%; BAZ2B block: 2%; L3MBTL1 block: -4%

How did CC1Cc2ccccc2N1C(=O)CSc1ncc(-c2ccc(F)cc2)n1C (stereo unspecified) do in these assays?
Sfp PPTase inh: -12%; G9a inh: inconclusive; JMJD2A Tudor: 56µM*; HP1b binding inh: inconclusive; BAZ2B block: 28µM*; L3MBTL1 block: -26%

How did COc1ccc(NC(=O)CN2CCc3ccccc3C2)cc1OC do in these assays?
Sfp PPTase inh: 21%; G9a inh: 3%; JMJD2A Tudor: -8%; HP1b binding inh: 24%; BAZ2B block: -15%; L3MBTL1 block: 2%

How did CN(CCC#N)C(=S)NC(=O)c1ccc(S(=O)(=O)N2CCOCC2)cc1 do in these assays?
Sfp PPTase inh: inconclusive; G9a inh: 11µM*; JMJD2A Tudor: -22%; HP1b binding inh: -10%; BAZ2B block: -20%; L3MBTL1 block: 2%

What do the screens show for `Cc1nc(C)n(C(C)CNS(=O)(=O)c2ccc(Cl)cc2)n1` (stereo unspecified)?
Sfp PPTase inh: 9%; G9a inh: 1%; JMJD2A Tudor: -10%; HP1b binding inh: -3%; BAZ2B block: 0%

How did CCn1c(C)c(C(C)=O)c(N2CCN(c3ccc(OC)cc3)CC2)nc1=S do in these assays?
Sfp PPTase inh: 22µM*; G9a inh: 35µM*; JMJD2A Tudor: -31%; HP1b binding inh: -4%; BAZ2B block: inconclusive; L3MBTL1 block: -20%

How did O=C(NNc1ccc([N+](=O)[O-])cc1)C1CC1c1ccccc1 (stereo unspecified) do in these assays?
Sfp PPTase inh: -6%; G9a inh: 10µM*; JMJD2A Tudor: -11%; HP1b binding inh: -19%; BAZ2B block: -38%; L3MBTL1 block: -7%

What do the screens show for `COc1ccc(-c2cc3nc(CCl)[nH]c(=O)c3s2)cc1`?
Sfp PPTase inh: -2%; G9a inh: 50µM*; JMJD2A Tudor: inconclusive; HP1b binding inh: 25%[57 µM]; BAZ2B block: -38%

Results for Cc1ccc2nc(N(CCCN(C)C)C(=O)c3ccc4c(c3)CCCC4)sc2c1 ?
Sfp PPTase inh: inconclusive; G9a inh: inconclusive; JMJD2A Tudor: inconclusive; HP1b binding inh: inconclusive; BAZ2B block: inconclusive; L3MBTL1 block: -18%

What do the screens show for `CN(C(=O)Cn1c(=O)n(CCC(=O)NCc2ccc3c(c2)OCO3)c(=O)c2sccc21)c1ccccc1`?
G9a inh: 5%[59 µM]; JMJD2A Tudor: 2%; HP1b binding inh: 37%; BAZ2B block: -1%

What do the screens show for `CCN(CC)P(=O)(Nc1ccc(C)cc1Br)c1ccc(N(C)C)cc1NC(=O)c1ccco1` (stereo unspecified)?
Sfp PPTase inh: -28%; G9a inh: 40µM*; JMJD2A Tudor: 40µM*; HP1b binding inh: inconclusive; BAZ2B block: inconclusive

Results for Cc1ccc(-c2nc(NCc3ccco3)c3ccccc3n2)cc1 ?
Sfp PPTase inh: 0%; G9a inh: inconclusive; JMJD2A Tudor: -32%; HP1b binding inh: -6%; BAZ2B block: -30%; L3MBTL1 block: 5%

Results for CCN1CCCC1CNC(=O)c1cc(N)ccc1OC (stereo unspecified) ?
JMJD2A Tudor: 0.79µM*; HP1b binding inh: inconclusive

Results for CCNc1nc(NCC)nc(C(=O)OCCO)n1 ?
Sfp PPTase inh: 20%; G9a inh: 40µM*; JMJD2A Tudor: 35µM*; HP1b binding inh: 42%; BAZ2B block: 25µM*

Results for CCCCCOc1ccc(CSc2n[nH]c(C)n2)cc1 ?
Sfp PPTase inh: -30%; JMJD2A Tudor: inconclusive; HP1b binding inh: -11%; BAZ2B block: 5%; L3MBTL1 block: -4%

Results for Cc1c(C(=O)OC2CCCCCC2)[nH]c2c1C(=O)CC(c1ccc(N(C)C)cc1)C2 (stereo unspecified) ?
G9a inh: 5%[59 µM]; JMJD2A Tudor: inconclusive; HP1b binding inh: -12%; BAZ2B block: inconclusive

What do the screens show for `COc1ccc(C2C(C#N)=C(N)N3C(=C2C#N)Sc2ccccc23)cc1` (stereo unspecified)?
Sfp PPTase inh: -2%; G9a inh: 6.3µM*; BAZ2B block: 0%; L3MBTL1 block: -2%

What do the screens show for `COc1cc(C(=O)NCC(c2ccco2)N2CCc3ccccc32)cc(OC)c1OC` (stereo unspecified)?
G9a inh: 50µM*; JMJD2A Tudor: inconclusive; HP1b binding inh: -26%; BAZ2B block: 79µM*; L3MBTL1 block: -21%

What do the screens show for `O=C(Nc1ccc(S(=O)(=O)NCc2ccco2)cc1)C1CCCCC1`?
Sfp PPTase inh: -19%; G9a inh: 45µM*; JMJD2A Tudor: -18%; HP1b binding inh: 16%; BAZ2B block: -35%; L3MBTL1 block: -1%

What do the screens show for `Cc1nn(Cc2cccc(F)c2)c(C)c1NC(=O)c1c(Cl)cnn1C`?
Sfp PPTase inh: 6%; G9a inh: 12%[59 µM]; JMJD2A Tudor: -11%; HP1b binding inh: 16%; BAZ2B block: 1%; L3MBTL1 block: 4%

How did CCC(=O)NNC(=O)CCC(=O)Nc1cccc(Cl)c1C do in these assays?
Sfp PPTase inh: 18%; G9a inh: inconclusive; JMJD2A Tudor: inconclusive; HP1b binding inh: 43%; L3MBTL1 block: 12%

Results for COc1ccc(N2CCN(C(=O)Nc3ccc(Cl)cc3)CC2)cc1 ?
G9a inh: inconclusive; JMJD2A Tudor: -5%; HP1b binding inh: 23%; BAZ2B block: 3%

How did COC(=O)c1ccc(NC(=O)CN2C(=O)CSC2=O)cc1 do in these assays?
Sfp PPTase inh: -8%; G9a inh: 0%[12.7 µM]; JMJD2A Tudor: -8%; HP1b binding inh: 5%; BAZ2B block: 23%
